HGIII-sPLA2 inh: Inhibits HGIII-sPLA2 liposome hydrolysis, primary screen. AID 743126. actives 0.56% (n = 370,000). Q9NZ20. inhibition, % at 12.2 µM. QFRET BODIPY PC-A2 liposome hydrolysis, fluorescence;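 active = inhibition above mean plus 3 SD of compounds lying within the high and low control bounds, cut at about 19% in these data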;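 note: 0% = median of test compound wells and 100% = no enzyme DMSO wells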
Target sequence (Q9NZ20 whole entry, looked up): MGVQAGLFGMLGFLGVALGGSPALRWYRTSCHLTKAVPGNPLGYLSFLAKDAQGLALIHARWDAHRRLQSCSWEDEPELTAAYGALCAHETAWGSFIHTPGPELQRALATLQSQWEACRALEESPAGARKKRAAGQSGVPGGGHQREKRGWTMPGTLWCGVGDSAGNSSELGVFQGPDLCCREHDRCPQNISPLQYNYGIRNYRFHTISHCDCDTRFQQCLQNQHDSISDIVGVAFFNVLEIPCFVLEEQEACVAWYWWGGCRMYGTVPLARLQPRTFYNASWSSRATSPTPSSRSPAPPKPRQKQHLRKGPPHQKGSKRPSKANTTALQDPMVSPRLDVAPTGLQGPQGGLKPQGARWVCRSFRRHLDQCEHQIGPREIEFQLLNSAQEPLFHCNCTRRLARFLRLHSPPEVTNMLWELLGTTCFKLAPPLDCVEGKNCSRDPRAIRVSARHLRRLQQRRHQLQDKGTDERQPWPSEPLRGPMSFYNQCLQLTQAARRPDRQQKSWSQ
AHR act: activators of human aryl hydrocarbon receptor | AHR-responsive luciferase reporter cells, luminescence | activation, % at 5 µM | actives 2.5% (n = 320,000) | AID 2796; in the data active = activation above about 47%;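 note: 0% = vehicle wells and 100% = reference agonist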
Yeast superoxide: caloric restriction mimetics inhibiting age-related superoxide in yeast; S. cerevisiae aged cells, superoxide DHE fluorescence; hits give low values; AID 2690; actives 0.18% (n = 330,000); superoxide response (% of plate mean), % at 10 µM;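 active = superoxide response under a set limit, about three screen SD below normal, cut at about 65% in these data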;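 note: yeast aged for seven days with compound at 30 °C before DHE staining; 100% = average MFI of all compound-treated wells on the plate with controls excluded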
HIF act: HIF pathway transcriptional activation | U2OS HRE-luciferase reporter, luminescence; normalized: DMSO 0%, desferrioxamine 100% | activation, % at 7.5 µM (by protocol) | actives 0.32% (n = 300,000) | AID 1910;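 active = mean activation of at least 10% of the iron chelator positive control signal, with at least half of replicates also reaching 10%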
PLCb3 inh: PLC-beta3 (human) inhibition, primary screen. AID 720704. inhibition, % at 12.2 µM. Purified PLC-beta3, fluorogenic substrate, fluorescence. actives 0.18% (n = 370,000); in the data active = inhibition above about 11%;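 note: 0% = median of compound wells on plate and 100% = full blocker control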
PLC-gamma1 inh: inhibitors of human phospholipase C gamma1. purified PLC-gamma1, fluorogenic substrate, fluorescence. P19174. inhibition, % at 12.2 µM. actives 0.84% (n = 370,000); in the data active = inhibition above about 9.5%
Starred values were filed as active, the others as inactive; i = inactive; . = no result given. Shown are actives, neighbours in structure and some others; about 3.9% of the full set was active somewhere.

SMILES | HGIII-sPLA2 inh | AHR act | Yeast superoxide | HIF act | PLCb3 inh | PLC-gamma1 inh
COc1ccccc1C(=O)N1CCC(Oc2cccnc2)CC1 | 7.0 | . | . | . | -14.3 | -1.1
CCCc1ccc(OCc2ccc(C(=O)NCc3cccnc3)o2)c(OC)c1 | -7.8 | 50.5* | 134.2 | 0.7 | 4.3 | -1.6
Nn1cc(-c2ccccc2)nc1SCC(=O)N1CCN(S(=O)(=O)c2ccccc2)CC1 | 0.8 | 52.1* | 118.0 | 0.0 | -8.7 | -10.1
CC(C)(C)OC(=O)N1C(=O)[C@](OC(=O)c2ccccc2)(c2ccc(F)cc2)c2ccccc21 | -1.7 | . | . | . | 4.3 | 2.4
Cc1cc2n(n1)SC(Nc1cccc3ccccc13)N2 (configuration not stated) | 11.2 | 53.2* | 95.2 | 3.0 | -49.1 | -34.8
N#Cc1cn(CCOc2ccc(F)cc2)c2ccccc12 | -14.6 | 1.4 | 96.7 | -0.4 | -1.8 | 1.2
CCOc1ccc(CCNC(=O)c2cc3sccc3n2Cc2cccc(C)c2)cc1OCC | 2.3 | . | . | . | 1.9 | -1.5
COc1ccc(/C=N/Nc2cc(N(C)C)nc(N(C)C)n2)cc1 | 11.2 | 48.7* | 89.3 | 0.0 | -20.7 | -20.4
COc1ccc(S[C@]2(C(=O)N(C)C)CC(=O)N(C(=O)c3ccccc3)[C@@H]2c2ccc(OC)cc2)cc1 | 0.7 | . | . | . | -0.4 | 1.1
Cc1ccc(Cn2cc(CN3[C@H](CC(C)C)COc4cc(Br)ccc4S3(=O)=O)nn2)cc1 | 4.4 | . | . | . | 2.8 | 1.7
Cc1nc(N2CCOCC2)[nH]c(=O)c1C | 0.5 | -2.5 | 101.2 | -0.7 | 0.9 | -1.0
Cc1cc(NC(=O)CCC2CCCC2)no1 | 1.0 | 0.7 | 99.9 | 1.2 | 1.1 | 1.2
CSc1ccccc1C(=O)NC(C)c1ccc(-n2ccnc2)cc1 (configuration not stated) | 8.6 | 67.1* | 80.9 | 0.2 | -7.0 | 0.0
CCN(CC)Cc1c(NC(=O)c2ccccc2)sc(C)c1C | 5.5 | 64.8* | 89.3 | 1.2 | -6.2 | -5.4
CCCCCCCCNS(=O)(=O)/C=C/c1ccc(OC)cc1CNC(=O)OC(C)(C)C | -2.6 | . | . | . | -6.7 | -4.9
O=C(OCCN1CCN(C2CN(Cc3cn(Cc4ccccc4C(F)(F)F)nn3)S(=O)(=O)C2)CC1)c1cc2ccccc2o1 (configuration not stated) | 1.5 | . | . | . | 4.5 | 1.4
OCc1c[nH]c2ccccc12 | -3.0 | 53.0* | 97.8 | . | -21.8 | -19.1
COc1ccc(CC(N)c2csc(NC(=O)NCCc3ccc(OC)c(OC)c3)n2)cc1 (configuration not stated) | 1.6 | . | . | . | 2.8 | 1.2
Cc1ccc(-c2nc3ccccc3[nH]2)s1 | 5.0 | 54.9* | 83.7 | 1.6 | -101.1 | -92.6
O=C(Nc1nccs1)c1cncc(Br)c1 | 0.1 | 56.4* | 112.0 | 2.7 | -1.6 | 0.4
Cc1cccc2cc3c(NC(=O)C(C)C)nn(C)c3nc12 | -2.4 | 72.2* | 102.7 | 0.0 | -174.3 | -135.9
CCn1cc(Br)c(C(=O)Nc2ccc(F)c(Cl)c2)n1 | 4.4 | 51.4* | 94.8 | 3.5 | 0.2 | -2.7
CN(C)c1cc(N/N=C\c2ccccc2)nc(N(C)C)n1 | 7.8 | 54.4* | 88.4 | 0.5 | -13.3 | -11.6
COc1ccc(-c2cc(C(F)F)n3ncc(C(=O)n4ccnc4C)c3n2)cc1 | 24.7* | 9.6 | 97.9 | 1.6 | i | -457.1
Cc1ccc(N(C)S(=O)(=O)c2ccc(-c3cc(C)no3)s2)cc1 | -7.9 | 0.3 | 111.3 | 9.7* | -5.8 | 3.6
SMILES | HGIII-sPLA2 inh | AHR act | Yeast superoxide | HIF act | PLCb3 inh | PLC-gamma1 inh
CCCCC(=O)NC(c1ccc(N(CC)CC)cc1)c1ccc2cccnc2c1O (configuration not stated) | 14.9 | 0.9 | 88.2 | 96.9* | -5.9 | 0.6
NS(=O)(=O)c1ccc(NC(=O)CSc2nnc(-c3cccs3)o2)cc1 | -1.7 | . | . | . | 3.6 | 1.1
CN(C)c1nc(-c2ccccn2)nnc1-c1ccccc1 | 3.1 | 84.8* | 94.3 | 105.3* | -5.1 | 0.4
COc1ccc(C(=O)Cn2c(=N)n(C)c3ccccc32)cc1 | -2.2 | 75.7* | 101.9 | 2.0 | -2.5 | 4.3
CCn1c(CNc2ccc(F)cc2)nnc1SCC#N | 2.4 | 21.5 | 96.3 | -0.3 | 3.6 | 3.2
CCCC(=O)Nc1nc2c(OC)ccc(OC)c2s1 | 3.7 | 67.9* | 91.0 | -0.3 | -23.2 | -22.4
Cc1ccc(N(Cc2ccccc2)C(=O)c2cccc(S(=O)(=O)N3CCOCC3)c2)cc1 | -6.2 | 2.3 | 104.4 | 1.6 | 2.2 | 3.8
COc1nc(-c2ccccc2)cc(-c2ccccc2)n1 | -10.0 | 63.2* | 98.0 | -0.2 | 1.2 | -1.6
CC(C)Sc1nc2c(cnn2-c2ccccc2)c(=O)[nH]1 | -9.3 | 24.2 | 106.5 | 0.1 | 0.3 | 1.6
COCCOc1ccc(C(F)(F)F)cc1NC(=O)c1ccccc1F | 6.0 | 61.2* | 96.1 | 0.1 | -2.6 | -1.4
CC(=O)N1CCn2c3c(c4cc(C)ccc42)CCCC31 (configuration not stated) | 3.2 | 34.9 | 92.6 | 0.2 | -84.4 | -53.4
Cn1nc(C(F)(F)F)c2cc(C(=O)Nc3ccc(Cl)cc3)sc21 | -3.6 | 63.5* | 141.0 | -0.1 | 3.5 | -0.1
CCN(CC)C(=O)CC[C@H]1CC[C@]2(CCCN(Cc3nccn3C)C2)O1 | 1.4 | . | . | . | 2.6 | 1.2
CC(=O)C1=C(C)NC(SCC(=O)c2ccc(Cl)cc2)=C(C#N)C1c1ccco1 (configuration not stated) | -8.4 | 25.7 | 97.7 | 0.0 | -59.1 | -35.3
CN(C)c1ccc(-c2sc(Nc3ccccc3)n[n+]2-c2ccc(F)cc2)cc1 | 1.8 | 13.3 | 109.1 | 2.9 | -16.7 | -10.8
CCCn1ncc(CN2CCN(Cc3ccsc3)C(CCO)C2)c1C (configuration not stated) | -2.5 | 0.4 | 98.0 | -0.6 | 2.5 | 0.0
COc1ccc(/C=N/NC(=O)c2cccnc2)c2ccccc12 | -0.3 | 25.9 | 84.9 | -2.8 | -64.7 | -43.6
C=CCNC1=C(Cl)C(=O)N(Cc2ccccc2)C1=O | -0.5 | -0.3 | 94.0 | 0.5 | -69.4 | -41.7
Cc1c(C(=O)NC(C)c2ccc(-n3ccnc3)cc2)cccc1[N+](=O)[O-] (configuration not stated) | -0.3 | 60.5* | 102.3 | -0.9 | -1.0 | -2.9
Cc1c(Cl)cccc1NC(=O)CNc1cccc(C(F)(F)F)c1 | 0.7 | 0.8 | 92.7 | 0.8 | 2.5 | 4.4
CN(C)c1ccc(N=Cc2nc(-c3ccccc3)oc2OC(=O)c2ccccc2)cc1 | 4.6 | 49.5* | 88.0 | 1.5 | -1.7 | -1.9
COc1ccc(C(NC(C)=O)c2ccc3cccnc3c2O)c(OC)c1 (configuration not stated) | . | -3.5 | 74.7 | 64.6* | . | .
O=C(COc1ccccc1[N+](=O)[O-])N(Cc1cccc(Br)c1)C1CCS(=O)(=O)C1 (configuration not stated) | -3.7 | 17.1 | 102.7 | -0.8 | -7.8 | 0.0

Screening data as filed in PubChem BioAssay.
